Measured values: PubChem BioAssay (NCATS)
“And” between values parts separate entries of the source, which are not always exact repeats. Equal values may be shown once. Results filed as inconclusive are left out. Entries that show only a call come without a potency. A number with no mark means an inactive call. The source made the active and inactive calls. Calls come from the whole dose curve; as a rule, active = well fitted inhibition curve with a large enough effect; inconclusive = small, poorly fitted or top-dose-only effect; inactive = flat fitted curve, though single readings scatter.

How the values were obtained:
CRL-7250 = normal cell line; test: Cytotoxic Profiling of Annotated Libraries Using Quantitative High-Throughput Screening (AID 1296008); details: Five cell lines viability, CellTiter-Glo ATP luminescence, 48-72 h; max response: stronger effect = lower value
Method in brief: (§1)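 Compounds were pin-transferred onto cells and incubated 48 or 72 hr at 37 degree Celsius, 95% humidity. CellTiter-Glo was added, plates sat 10 min at room temperature, then ATP-coupled luminescence was imaged as the viability read-out.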

KB-3-1 = test: as above; details: Five cell lines viability, CellTiter-Glo ATP luminescence, 48-72 h; max response: stronger effect = lower value
Method in brief: as §1

MKL-1 = test: qHTS assay to identify novel small-molecules to repurpose for Merkel cell carcinoma treatment (AID 1296009); details: MCC and control cell lines, CellTiter-Glo viability, 72 h; series mostly up to 46 µM
Method in brief: (§2)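 qHTS format: cells treated with library compounds in DMSO across 8 (NPC) or 11 (MIPE) concentrations. Readout after 72 hr at 37 degree celsius was CellTiter-Glo luminescence.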

PAD = test: qHTS profiling for inhibitors of Plasmodium falciparum proliferation (AID 504749); details: P. falciparum in erythrocytes, SYBR Green DNA, 72 h; series mostly up to 28.7 µM
Method in brief: (§3)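 Parasite proliferation within erythrocytes, 72 h exposure. Endpoint: SYBR Green I fluorescence after overnight lysis at room temperature. Controls: 0.29 uM artemisinin, DMSO.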

PC49 = test: as above; details: P. falciparum in erythrocytes, SYBR Green DNA, 72 h; series mostly up to 28.7 µM
Method in brief: as §3

W2 = test: as above; details: P. falciparum in erythrocytes, SYBR Green DNA, 72 h; series mostly up to 28.7 µM
Method in brief: as §3

HEK293 = test: Cytotoxic Profiling of Annotated Libraries Using Quantitative High-Throughput Screening (AID 1296008); details: Five cell lines viability, CellTiter-Glo ATP luminescence, 48-72 h; max response: stronger effect = lower value
Method in brief: as §1

MCC-13 = test: qHTS assay to identify novel small-molecules to repurpose for Merkel cell carcinoma treatment (AID 1296009); details: MCC and control cell lines, CellTiter-Glo viability, 72 h; series mostly up to 46 µM
Method in brief: as §2

MCC-26 = test: as above; details: MCC and control cell lines, CellTiter-Glo viability, 72 h; series mostly up to 46 µM
Method in brief: as §2

MKL-2 = test: as above; details: MCC and control cell lines, CellTiter-Glo viability, 72 h; series mostly up to 46 µM
Method in brief: as §2

HaCat [1] = test: Cytotoxic Profiling of Annotated Libraries Using Quantitative High-Throughput Screening (AID 1296008); details: Five cell lines viability, CellTiter-Glo ATP luminescence, 48-72 h; max response: stronger effect = lower value
Method in brief: as §1

NIH3T3 = test: as above; details: Five cell lines viability, CellTiter-Glo ATP luminescence, 48-72 h; max response: stronger effect = lower value
Method in brief: as §1

HACAT [2] = test: qHTS assay to identify novel small-molecules to repurpose for Merkel cell carcinoma treatment (AID 1296009); details: MCC and control cell lines, CellTiter-Glo viability, 72 h; at 44.8 µM (top of the series) unless noted
Method in brief: as §2

PC26 = test: qHTS profiling for inhibitors of Plasmodium falciparum proliferation (AID 504749); details: P. falciparum in erythrocytes, SYBR Green DNA, 72 h; series mostly up to 28.7 µM
Method in brief: as §3

SC27B = test: as above; details: P. falciparum in erythrocytes, SYBR Green DNA, 72 h; series mostly up to 28.7 µM
Method in brief: as §3

TAB109 = test: as above; details: P. falciparum in erythrocytes, SYBR Green DNA, 72 h; series mostly up to 28.7 µM
Method in brief: as §3

TAB113 = test: as above; details: P. falciparum in erythrocytes, SYBR Green DNA, 72 h; series mostly up to 28.7 µM
Method in brief: as §3

TAB165 = test: as above; details: P. falciparum in erythrocytes, SYBR Green DNA, 72 h; series mostly up to 28.7 µM
Method in brief: as §3

PC15 = test: as above; details: P. falciparum in erythrocytes, SYBR Green DNA, 72 h; series mostly up to 28.7 µM
Method in brief: as §3
Note: nearly all actives have a fitted effect of over 60% in size.
Potency is the fitted concentration of half-maximal effect.

Compound: Cn1c(=O)c(F)c(Nc2ccc(I)cc2F)c2c(=O)n(C[C@@H](O)CO)cnc21
- Potency (CRL-7250): 935 nM (active)
- max response (KB-3-1): -4.57%
- Potency (MKL-1): inactive

Compound: C#Cc1cccc(Nc2ncnc3cc(OCCOC)c(OCCOC)cc23)c1
- Potency (PAD): 11.2 µM (active)
- Potency (PC49): inactive
- Potency (W2): 4.26 µM (active)
- Potency (CRL-7250): 18.7 µM (active) and 8.41 µM (active)
- Potency (HEK293): 16.6 µM (active)
- max response (KB-3-1): -10.3% and -1.91%
- Potency (MCC-13): inactive
- Potency (MCC-26): inactive
- Potency (MKL-1): inactive
- Potency (MKL-2): inactive

Compound: CCc1cc(Nc2nccc(-c3c(-c4ccc(OC)c(C(=O)Nc5c(F)cccc5F)c4)nc4ccccn34)n2)c(OC)cc1N1CCC(N2CCN(S(C)(=O)=O)CC2)CC1
- max response (CRL-7250): -19.7%
- outcome (HaCat [1]): inactive
- max response (KB-3-1): 5.37% and -9.54%
- max response (NIH3T3): -25.3%
- outcome (HACAT [2]): inactive
- Potency (MCC-13): inactive
- Potency (MCC-26): inactive
- Potency (MKL-1): inactive

Compound: COc1cc(Oc2ccnc3cc(OC)c(OC)cc23)ccc1NC(=O)NC(C)c1nccs1 (stereo not given)
- max response (CRL-7250): -3.15% and -18.6%
- outcome (HaCat [1]): inactive
- outcome (NIH3T3): inactive
- outcome (HACAT [2]): inactive
- Potency (MCC-13): inactive
- Potency (MCC-26): inactive
- Potency (MKL-1): inactive
- Potency (MKL-2): inactive

Compound: CC(C)C[C@H](NC(=O)[C@@H](O)[C@H](N)Cc1ccccc1)C(=O)O
- Potency (PAD): 10 µM (active)
- Potency (PC26): 9.53 µM (active)
- Potency (SC27B): 7.94 µM (active)
- Potency (TAB109): 6.31 µM (active)
- Potency (TAB113): 7.08 µM (active)
- Potency (TAB165): 5.01 µM (active)
- Potency (W2): 1.69 µM (active)
- Potency (MCC-13): inactive
- Potency (MCC-26): inactive
- Potency (MKL-1): inactive

Compound: CCOc1cc(N2CCC(O)CC2)ccc1Nc1ncc2c(n1)N(C)c1ccccc1C(=O)N2C
- max response (HaCat [1]): 2.41%
- Potency (MKL-1): 3.32 µM (active)
- Potency (MKL-2): 2.64 µM (active)

Compound: Cc1ccc(NC(=O)c2cccc(C(C)(C)C#N)c2)cc1Nc1ccc2ncn(C)c(=O)c2c1
- Potency (NIH3T3): 16.6 µM (active)
- Potency (MCC-26): inactive
- Potency (MKL-1): inactive
- Potency (MKL-2): inactive

Compound: Cc1cc(Nc2nc(N[C@@H](C)c3ncc(F)cn3)ncc2Cl)n[nH]1
- Potency (HEK293): 7.31 µM (active)
- Potency (HaCat [1]): 6.51 µM (active)
- Potency (NIH3T3): 8.2 µM (active)
- Potency (MCC-13): inactive
- Potency (MCC-26): inactive

Compound: CNC(=O)c1ccc(N2C(=S)N(c3ccc(C#N)c(C(F)(F)F)c3)C(=O)C2(C)C)cc1F
- max response (HEK293): -4.81%
- outcome (HaCat [1]): inactive
- max response (KB-3-1): 8.38%
- max response (NIH3T3): -6.26%
- outcome (HACAT [2]): inactive
- Potency (MCC-13): inactive
- Potency (MKL-1): inactive
- Potency (MKL-2): inactive

Compound: Nc1nc2c(ncn2COCCO)c(=O)[nH]1
- Potency (PAD): inactive
- Potency (PC15): inactive
- Potency (PC26): inactive
- Potency (PC49): inactive
- Potency (SC27B): inactive
- Potency (TAB109): inactive
- Potency (TAB113): inactive
- Potency (TAB165): inactive
- Potency (W2): inactive

Compound: Oc1ccc(C2CNCCc3c2cc(O)c(O)c3Cl)cc1 (stereo not given)
- Potency (PAD): inactive
- Potency (PC15): inactive
- Potency (PC26): inactive
- Potency (PC49): inactive
- Potency (SC27B): inactive
- Potency (TAB109): inactive
- Potency (TAB113): inactive
- Potency (TAB165): inactive

Compound: Cc1oncc1C(=O)Nc1ccc(C(F)(F)F)cc1
- Potency (PAD): inactive
- Potency (PC15): inactive
- Potency (PC26): inactive
- Potency (PC49): inactive
- Potency (SC27B): inactive
- Potency (TAB109): inactive
- Potency (TAB113): inactive
- Potency (TAB165): inactive
- Potency (W2): 3.22 µM (active)

Compound: Cc1cccc(-c2[nH]c(C(C)(C)C)nc2-c2ccc3nccnc3c2)n1
- Potency (HEK293): 3.72 µM (active)
- outcome (HaCat [1]): inactive
- Potency (KB-3-1): 14.8 µM (active)
- outcome (HACAT [2]): inactive
- Potency (MCC-13): inactive
- Potency (MKL-1): 2.64 µM (active)

Compound: OCCC#Cc1nc(-c2ccc(F)cc2)c(-c2ccncc2)n1CCCc1ccccc1
- max response (HaCat [1]): 4.71%
- max response (KB-3-1): 6.14%
- outcome (NIH3T3): inactive
- Potency (MCC-13): inactive
- Potency (MCC-26): inactive
- Potency (MKL-1): inactive

Compound: NC[C@H](O)c1ccc(O)c(O)c1
- Potency (PAD): inactive
- Potency (PC15): inactive
- Potency (PC26): inactive
- Potency (PC49): inactive
- Potency (SC27B): inactive
- Potency (TAB109): inactive
- Potency (TAB113): inactive
- Potency (TAB165): inactive
- Potency (W2): inactive

Compound: NC(=O)C1CCCc2c1[nH]c1ccc(Cl)cc21 (stereo not given)
- Potency (HEK293): 5.9 µM (active)
- max response (HaCat [1]): -10.7%
- max response (KB-3-1): 2.38%
- max response (NIH3T3): -12.4%
- Potency (MCC-13): inactive
- Potency (MCC-26): inactive
- Potency (MKL-1): inactive
- Potency (MKL-2): inactive

Compound: O=c1ncn2nc(Sc3ccc(F)cc3F)ccc2c1-c1c(Cl)cccc1Cl
- Potency (HEK293): 13.2 µM (active)
- max response (HaCat [1]): -4.37%
- max response (KB-3-1): -0.339%
- Potency (MCC-13): inactive
- Potency (MKL-1): inactive
- Potency (MKL-2): inactive

Compound: Cc1cc(-c2ccc(CC(=O)Nc3ccc(-c4cccnc4)cc3)cc2)ccn1
- Potency (HEK293): 9.35 µM (active)
- outcome (HaCat [1]): inactive
- outcome (HACAT [2]): inactive
- Potency (MCC-13): inactive
- Potency (MKL-1): inactive
